What all share (test): NCI-60 one-dose screen, 48 h (100 = growth as untreated, 0 = no growth, -100 = all killed)
Test [1] relates to NCI-H460 lung. The settings on record: 10 µM unless noted.
Test [2] concerns HOP-92 NSCLC. The settings on record: 10 µM unless noted.
Test [3] deals with MDA-MB-231 breast. The conditions noted are these: 10 µM unless noted.
Test [4] deals with RXF 393 renal. The settings on record: 10 µM unless noted.
The test system of test [5] is PC-3 prostate. The settings on record: 10 µM unless noted.
For test [6], the system named is SK-MEL-5 melanoma. The settings on record: 10 µM unless noted.
Test [7] has as its system SK-MEL-28 melanoma. The settings on record: 10 µM unless noted.
The subject of test [8] is UO-31 renal. The conditions noted are these: 10 µM unless noted.
For test [9], the system named is CCRF-CEM leukemia. The settings on record: 10 µM unless noted.
The subject of test [10] is SR leukemia. The conditions noted are these: 10 µM.
Test [11] concerns OVCAR-4 ovarian. The conditions noted are these: 10 µM unless noted.
In test [12] the test system is IGROV1 ovarian. The conditions noted are these: 10 µM.
In test [13] the test system is HS 578T breast. The settings on record: 10 µM unless noted.
The test system of test [14] is BT-549 breast. The settings on record: 10 µM.
For test [15], the system named is HCC-2998 colon. The settings on record: 10 µM unless noted.
Test [16] relates to KM12 colon. The settings on record: 10 µM unless noted.
Test [17] relates to MALME-3M melanoma. The conditions noted are these: 10 µM unless noted.
Test [18] relates to UACC-257 melanoma. The conditions noted are these: 10 µM unless noted.
For test [19], the system named is HT29 colon. The conditions noted are these: 10 µM unless noted.
For test [20], the system named is SW-620 colon. The conditions noted are these: 10 µM unless noted.

Structures are written as SMILES. Compounds without any hit were thinned out: in the full panel of roughly 83,000, 20% have a hit.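 The endpoint reported here, percent growth, reads 100 for growth as untreated, 0 for no net growth and -100 for all cells dead.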 Values without a mark were called inactive. The source made the active and inactive calls. The calls were made as follows: active = growth percent below 10; inactive = the rest.

Turning to `C[C@]12C[C@H](O)[C@H]3[C@@H](CCC4=CC(=O)CC[C@@]43C)[C@@H]1CC[C@@H]2O`, the growth in test [1] was 108%; in [2], 95.5%; in test [3] it was 103%; in test [4], 109%; in test [5], 95.3%; in test [6], 100%. The growth in [7] was 106%; in test [8], 77.7%; in [9], 97.3%; in test [10] it was 97.4%; in test [11], 104%; in test [12], 105%. The growth in test [13] is 105%; in test [14], 104%; in test [15], 95.3%; in test [16] it was 105%.
Turning to `Cc1nnc([S-])s1.[Au+].c1ccc([PH+](c2ccccc2)c2ccccc2)cc1`, the growth is 57.3% in test [1]; -76.6% (active) in [2]; -61.6% (active) in [17]; 4.44% (active) in test [3]; -84.6% (active) in test [4]; -12.4% (active) in test [18]. Also, the growth in [19] is 12%; in test [5], 15.4%; in test [6], -45.9% (active); in [7], -55.7% (active); in test [8] it was -3.87% (active); in test [9], 0.579% (active). The growth is 7.04% (active) in test [10]; 36.2% in [11]; -25.4% (active) in [12]; 30.8% in [13]; 33.9% in [14]; -70.6% (active) in test [20]. Also, the results for the growth in test [15] and in test [16] were 37% and 49.1%, respectively.
`Cn1cnnc1[S-].[Au+].c1ccc([PH+](c2ccccc2)c2ccccc2)cc1`: the growth in [1] is 58.5%; in test [2], -58.1% (active); in test [17], -38.1% (active); in [3] it was 30.3%; in [4] it was -78.6% (active); in test [18] it was 22.9%. Also, the growth in test [19] was 39.8%; in test [5], 23.8%; in [6], -9.96% (active); in test [7], 10.5%; in test [8], 48.5%; in [9] it was 1.22% (active). Further, the growth in test [10] is 4.41% (active); in test [11], 38.9%; in test [12], -1.4% (active); in test [13], 49.2%; in test [14] it was 36.8%; in test [20], -49.3% (active). Also, the results for the growth in test [15] and in test [16] were 48.3% and 58.3%, respectively.
Turning to `Oc1c(Br)cc(Br)cc1Br.[Cu+2]`, the growth was 103% in test [1]; 90.5% in test [2]; 86.4% in [17]; 111% in test [3]; 109% in test [4]; 101% in test [18]. The growth in test [19] is 104%; in test [5] it was 103%; in test [6], 102%; in test [7] it was 101%; in test [8] it was 81.2%; in [9], 101%. For the same compound, the growth in [10] was 90.8%; in [11], 87.4%; in test [12], 105%; in [13], 109%; in test [14] it was 122%; in [20], 99.2%. The growth in test [15] is 95.8%; in test [16], 98.1%.
Regarding `C/C1=C/C(=O)O[C@@H]2C[C@@H](CC[C@H](C)/C=C\C=C\CC1)O[C@@](OCCc1ccccc1)([C@@H]1CSC(=O)N1)C2`, the growth in test [1] was 21.6%; in test [2], -58.9% (active); in [17] it was -10.3% (active); in test [3] it was 11.8%; in test [4] it was -77.1% (active); in [18], -3.39% (active). For the same compound, the growth in [19] is 8.63% (active); in [5], 18.3%; in [6], -21.2% (active); in [8], -62.5% (active); in test [9], 21.2%; in [10] it was 41.3%. For the same compound, the growth in test [11] was -4.5% (active); in [12], -55.8% (active); in test [13], -2.84% (active); in test [14], -43% (active); in test [20], 59.3%; in test [15], 55.9%. In [16], the growth is 58.2%.
With `O=C(O)CNC(=O)c1ccccc1`, the growth in test [1] was 103%; in test [2], 92.4%; in test [17], 133%; in [3], 110%; in test [4], 102%; in [18] it was 92.4%. Moreover, the growth was 114% in test [19]; 102% in test [5]; 98.9% in test [6]; 107% in test [7]; 95.8% in test [8]; 101% in test [9]. The growth is 105% in test [11]; 105% in [12]; 108% in [13]; 97.5% in [14]; 99.7% in test [20]; 98.9% in test [15]. Besides, the growth in test [16] is 105%.

These data come from PubChem BioAssay (NCI).
